From PubChem BioAssay (NCI)
The panel holds about 79,000 compounds, 15% with a hit somewhere; the sample as a whole holds those more often. Active and inactive are the calls of the source. Cut-off read from the data, not from the text of the source: active = growth inhibition above about 70%; inactive = the rest.

How the values were obtained:
[1] = NCI Yeast Anticancer Drug Screen. Data for the rad50 strain (AID 155);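 note: 0% = growth of vehicle-only cultures of the same strain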; conditions: S. cerevisiae rad50 strain growth inhibition, active compounds read high
Method in brief: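 Vehicle-treated cultures provide the reference for the growth inhibition reported for compound-exposed, repair-deficient yeast.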

[2] = NCI Yeast Anticancer Drug Screen. Data for the mec2-1 strain (AID 157); conditions: S. cerevisiae mec2-1 strain, active compounds read high
Method in brief: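 Using mec2-1 yeast: add compound, measure growth, express inhibition versus vehicle-treated cultures.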

[3] = NCI Yeast Anticancer Drug Screen. Data for the sgs1 mgt1 strain (AID 161);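 note: 0% = growth of cultures given vehicle only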; conditions: S. cerevisiae sgs1 mgt1 strain, active compounds read high
Method in brief: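 This yeast growth screen uses a strain with defined DNA-repair lesions; compound-treated growth is compared with vehicle-treated growth.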

[4] = NCI Yeast Anticancer Drug Screen. Data for the cln2 rad14 strain (AID 165);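 note: 0% = growth equal to vehicle treated cultures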; conditions: S. cerevisiae cln2 rad14 strain, active compounds read high
Method in brief: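 Yeast strain cln2 rad14, bearing defects in cell cycle control and DNA repair, serves as the test system; values reflect growth inhibition compared with vehicle.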

[5] = NCI Yeast Anticancer Drug Screen. Data for the bub3 strain (AID 167); conditions: S. cerevisiae bub3 mutant strain, active compounds read high
Method in brief: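 Mutant yeast screening strain plus compound; vehicle-treated cultures serve as the 0% inhibition reference.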

[6] = NCI Yeast Anticancer Drug Screen. Data for the wt2 strain (AID 169); conditions: S. cerevisiae wt2 strain growth inhibition, active compounds read high
Method in brief: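 Treated yeast vs. vehicle-treated yeast: growth inhibition determined.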

[7] = NCI Yeast Anticancer Drug Screen. Data for the mlh1 rad18 strain (AID 175); conditions: S. cerevisiae mlh1 rad18 strain growth inhibition, active compounds read high
Method in brief: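 Steps: expose repair-defective yeast to compound; measure growth; express inhibition against vehicle-treated controls.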

[8] = NCI Yeast Anticancer Drug Screen. Data for the wt1 strain (AID 149);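 note: 0% = growth of vehicle-treated wt1 cultures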; conditions: S. cerevisiae wt1 strain (SPY 50644) growth inhibition, active compounds read high
Method in brief: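 Each compound is tested on wt1 yeast and the loss of growth versus vehicle gives the inhibition value.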

[9] = NCI Yeast Anticancer Drug Screen. Data for the mgt1 strain (AID 153); conditions: S. cerevisiae mgt1 mutant growth inhibition, active compounds read high
Method in brief: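 Measured: inhibition of mgt1 yeast growth by compound, normalized to vehicle-treated cultures.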

[10] = NCI Yeast Anticancer Drug Screen. Data for the rad14 strain (AID 159);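 note: 0% = growth of vehicle-treated control cultures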; conditions: S. cerevisiae rad14 strain growth inhibition, active compounds read high
Method in brief: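 Inhibition of growth is reported for a repair-deficient yeast mutant following compound treatment, calculated relative to cultures that received vehicle.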

[11] = NCI Yeast Anticancer Drug Screen. Data for the CLN2oe strain (AID 163);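 note: 0% = growth of vehicle-only control cultures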; conditions: S. cerevisiae CLN2oe strain, active compounds read high
Method in brief: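 Whole-cell yeast growth assay. A strain engineered for altered cell-cycle control received compound, and inhibition relative to vehicle-treated cultures was recorded.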

[12] = NCI Yeast Anticancer Drug Screen. Data for the mlh1 strain (AID 171);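 note: 0% = growth of vehicle-treated control cultures of the same strain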; conditions: S. cerevisiae mlh1 strain growth inhibition, active compounds read high
Method in brief: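 A yeast strain with a defined genetic lesion serves as the test organism. Cultures receive compound or vehicle, and growth is measured.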

[13] = NCI Yeast Anticancer Drug Screen. Data for the sgs1 strain (AID 173);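 note: 0% = growth of vehicle-only control cultures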; conditions: S. cerevisiae sgs1 mutant, active compounds read high
Method in brief: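 A genetically defined yeast mutant is incubated with the test compound, and its growth is compared to that of the same strain given vehicle.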

[14] = NCI Yeast Anticancer Drug Screen. Data for the rad18 strain (AID 177); conditions: S. cerevisiae rad18 mutant growth inhibition, active compounds read high
Method in brief: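 Measured value is growth inhibition of a yeast strain bearing a DNA repair alteration, referenced to vehicle-treated cells.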

[15] = at 5.0 µM (retest, dose inferred, filed as 0.5)
[16] = at 50.0 µM (retest, dose inferred, filed as 5.0)

Measured: growth inhibition

CNC(Cc1ccccc1)c1ccc(OC)c(OC)c1 (configuration not stated)
inactive: [1]; [15] 69% | [1]; at 50.0 µM -2.25% | [2]; at 50.0 µM 4.05% | [3]; [15] -31% | [3]; [16] 14% | [3]; at 50.0 µM 18.7% | [4]; [15] 18% | [4]; [16] 13% | [4]; at 50.0 µM -15.6% | [5]; [15] 21% | [5]; [16] 28% | [5]; at 50.0 µM 14.3% | [6]; at 1.2 µM -20% | [6]; at 3.7 µM -14% | [6]; at 11.0 µM -26% | [6]; at 33.0 µM -13% | [6]; at 100.0 µM -25% | [7]; [15] 57% | [7]; at 50.0 µM 7.3%
active: [1]; [16] 95% | [2]; [15] 79% | [2]; [16] 97% | [7]; [16] 98%

Cc1nc(Cl)c(CBr)c(Cl)n1
inactive: [1]; [15] 38% | [1]; at 50.0 µM 67.8% | [2]; [15] 44% | [3]; [15] 43% | [3]; at 50.0 µM 32.6% | [4]; [15] 40% | [4]; at 50.0 µM 33.8% | [5]; [15] 54% | [5]; at 50.0 µM 52.5% | [7]; [15] 50%
active: [1]; [16] 99% | [2]; [16] 100% | [2]; at 50.0 µM 70.2% | [3]; [16] 100% | [4]; [16] 100% | [5]; [16] 100% | [7]; [16] 99%

CCN(CC)CC.CCOc1ccc(NC(=O)N=C=[N-])cc1.[CH-]1CCCCC1.[CH-]1CCCCC1.[CH-]1CCCCC1.[Cl-].[Sn+4]
active: [1]; [15] 99% | [1]; [16] 99% | [1]; at 50.0 µM 87.2% | [2]; [15] 100% | [2]; [16] 99% | [2]; at 50.0 µM 88.4% | [3]; [15] 99% | [3]; [16] 99% | [3]; at 50.0 µM 90.2% | [4]; [15] 99% | [4]; [16] 99% | [4]; at 50.0 µM 89.5% | [5]; [15] 99% | [5]; [16] 99% | [5]; at 50.0 µM 89.2% | [7]; [15] 99% | [7]; [16] 99%

CN(N=O)C(=O)NNC(=O)N(C)N=O
active: [9]; at 33.0 µM 88% | [9]; at 100.0 µM 96% | [1]; at 33.0 µM 92% | [1]; [16] 95% | [1]; at 50.0 µM 94.9% | [1]; at 100.0 µM 96% | [2]; [16] 85% | [2]; at 100.0 µM 96% | [3]; [15] 74% | [3]; [16] 96% | [3]; at 50.0 µM 91.6% | [13]; at 33.0 µM 81% | [13]; at 100.0 µM 91% | [14]; at 1.2 µM 71% | [14]; at 3.7 µM 95% | [14]; at 11.0 µM 96% | [14]; at 33.0 µM 96% | [14]; at 100.0 µM 96%
inactive: [8]; at 1.2 µM 0% | [8]; at 3.7 µM 1% | [8]; at 11.0 µM 5% | [8]; at 33.0 µM 16% | [8]; at 100.0 µM 38% | [9]; at 1.2 µM 9% | [9]; at 3.7 µM 28% | [9]; at 11.0 µM 51% | [1]; at 1.2 µM 6% | [1]; at 3.7 µM 23% | [1]; [15] 21% | [1]; at 11.0 µM 56% | [2]; at 1.2 µM -2% | [2]; at 3.7 µM 3% | [2]; [15] 10% | [2]; at 11.0 µM 22% | [2]; at 33.0 µM 61% | [2]; at 50.0 µM 38.2% | [10]; at 1.2 µM -2% | [10]; at 3.7 µM 18% | [10]; at 11.0 µM 5% | [10]; at 33.0 µM 22% | [10]; at 100.0 µM 57% | [11]; at 1.2 µM -5% | [11]; at 3.7 µM -4% | [11]; at 11.0 µM -7% | [11]; at 33.0 µM 11% | [11]; at 100.0 µM 41% | [4]; [15] -32% | [4]; [16] 18% | [4]; at 50.0 µM 11.7% | [5]; at 1.2 µM -9% | [5]; at 3.7 µM 5% | [5]; [15] -11% | [5]; at 11.0 µM -6% | [5]; at 33.0 µM 15% | [5]; [16] 27% | [5]; at 50.0 µM 1.9% | [5]; at 100.0 µM 39% | [6]; at 1.2 µM -3% | [6]; at 3.7 µM -2% | [6]; at 11.0 µM 1% | [6]; at 33.0 µM 16% | [6]; at 100.0 µM 49% | [12]; at 1.2 µM -1% | [12]; at 3.7 µM -3% | [12]; at 11.0 µM 7% | [12]; at 33.0 µM 31% | [12]; at 100.0 µM 68% | [13]; at 1.2 µM 11% | [13]; at 3.7 µM 26% | [13]; at 11.0 µM 52%
